Each structure is given as a SMILES string. In all, about 65,000 compounds went through this assay and about 2,100 (3.2%) showed an effect of 50% or more. The median lay at about -52%. The sample as a whole holds a higher share of strong results than the screen did.

The source of these data is ChEMBL document CHEMBL4513216, “Probing the Open Global Health Chemical Diversity Library for Multistage-Active Starting Points for Next-Generation Antimalarials” (ACS Infect Dis, 2020).

In the experiment the test system is Plasmodium falciparum. The experiment in a line: Screen against P. falciparum Asexual Blood Stage (ABS), at 5uM. As to conditions: tested at 5 uM. The experiment is classed as functional, Dd2.
For the molecule `COCCn1c(-c2cccc(OC)c2)cnc1NC(=O)NCCC(C)C`, the INHIBITION is reported as -63.4%. Regarding `Fc1ccc(CN2C[C@@H]3OCCN(CCN4CCCC4)[C@@H]3C2)cc1`, the INHIBITION was -70.3%. With `Cc1nc(C)c(C(=O)N2Cc3ccccc3OCC2Cn2ccnc2)s1` (configuration not stated), the INHIBITION is -22.8%. The same measure for `Cc1ncc(CN(C)Cc2nc3cc(Cl)ccc3n2C)s1`: -54.3%. The same measure for `CC(=O)N1CC[C@H](c2nc3cc(F)ccc3o2)C1`: -105%; for `Cc1ccccc1CN1CCC(c2nn(CCN)c3nccnc23)C1` (configuration not stated): 60.9%.

Consider `COCC(=O)NCC1CCCN(Cc2cc3ccccc3[nH]2)C1` (configuration not stated), for which the INHIBITION is given as -18.1%. `CC(C)c1nn(C)c(N(C)C)c1CNCc1ccccc1CO`: the INHIBITION came out at 44.8%.

Turning to `CN(C)C(=O)CN1CCC2(COCc3cnc(-c4ccccc4)nc32)C1` (configuration not stated), the INHIBITION is -24.6%. The same measure for `CN1CCCCc2c1nc1c(c2N)CCCC1`: 63.8%; for `Cc1nc(CN2CCCC(N(C)CCc3ccncc3)C2)no1` (configuration not stated): -138%. The same measure for `COCCNc1cccc(C2CCCN2)n1` (configuration not stated): -86.4%; for `CCCC(C)NC1CCN(c2ccc(-n3ccnc3C)cc2)CC1` (configuration not stated): 52.3%; for `CCn1ncc2c1C(COCC1CC1)CN(c1ccc(C)nn1)C2` (configuration not stated): 40.1%.

For `Cc1ccc2c(c1)C(NCc1ccccn1)CC2` (configuration not stated), the INHIBITION is 37.5%. For the molecule `Cc1ccc(CN(Cc2ccncc2)C2CC(C)(C)NC(C)(C)C2)o1`, the INHIBITION is recorded as 66.9%. The same measure for `COCc1cn(C2CCN(CCC(C)c3ccccc3)CC2)nn1` (configuration not stated): -46.3%; for `Cc1cc(C(=O)N2CCNC(=O)C2)c(C)n1Cc1ccccn1`: -68.6%; for `O=C1CC(c2ccc(F)cc2)c2cnn(C3CCCC3)c2N1` (configuration not stated): -115%.

Consider `O=C(NC1CC1)C1CCc2nnc(C3CC3)n21` (configuration not stated), for which the INHIBITION is -100%. Next, `CN1CC2(CCN(Cc3ccoc3)CC2)COc2ccccc2S1(=O)=O`: 61.9%. The same measure for `O=C(CCCNCc1ccc(Cl)c2cccnc12)NC1CC1`: 11.3%. The same measure for `CC(C)c1nc(C2CCCN(Cc3nnc(C4CC4)o3)C2)no1` (configuration not stated): -52.6%.

Consider `COCCN(C)C[C@@H]1CN(C(=O)c2ccc(=O)n(C)c2)C[C@@H]1CO`, for which the INHIBITION is -237%.

On to `CC(=O)c1cc(CN2CCCCC2c2nc3cc(F)ccc3[nH]2)cs1` (configuration not stated), for which the INHIBITION was 12.3%. Next, `CN(Cc1ccccc1)CC1CC2(CO1)CN(c1nncs1)C2` (configuration not stated): -0.698%; `NC(=O)c1cccnc1N1CCN(c2ncnc3c2CCNC3)CC1`: -103%; `COc1c(CNC2CCOc3c(Cl)cccc32)c(C(C)C)nn1C` (configuration not stated): -60.2%. The same measure for `COc1ccc(OCCNCc2c(C)nn(C)c2N(C)C)cc1`: -64.9%; for `COC(=O)c1ccc(CNC(C)(C)c2ccccc2OC)o1`: 1.74%; for `CC(CNC1CCN(c2ccccn2)CC1)Oc1ccc(F)cc1` (configuration not stated): 49.1%. Turning to `Cc1cc(C)c(CN2CCCC23Cc2ccccc2CNC3=O)c(C)c1` (configuration not stated), the INHIBITION is 8.96%.
